From PubChem
Nrf2 block: Nrf2 pathway inhibition. A549 ARE-Fluc reporter, luciferase luminescence, 18-24 h. Potency, µM (top dose mostly 46 µM), for inactives: at the highest dose activity change, negative = inhibition, actives largely listed as inhibitors. actives 2.1% (n = 360,000). AID 504444; also: % is scaled to controls: 0 for no effect and ±100 for the full control effect; nearly all actives have a fitted effect of over 60% in size
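Nrf2 function is reported as luminescence of an ARE-controlled luciferase in A549 cells. Compounds were tested at several concentrations, and a CellTiter-Fluor read on the same wells flagged cytotoxicity.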
S2 tox: cell viability loss in ATXN counter-screen; actives 0.49% (n = 400,000); S2 cells (HEK-293 line with an ATXN2-luciferase reporter) viability, CellTiter-Fluor protease fluorescence, 24 h; Potency, µM (doses to about 56.7 µM), most hits filed as cytotoxic; AID 651635; also: nearly all actives have a fitted effect of over 40% in size
TGFb inhibitor: blocks TGF-b signaling. AID 588855. HepG2 CAGA-GFP TGF-b/SMAD3 reporter, GFP fluorescence, 18 h; TGF-beta stimulated, 500 pg/mL final. Potency, µM (titrated, usually from 46.1 µM), inactives show at the top dose activity, negative = inhibition, most hits filed as inhibitors. actives 1.2% (n = 410,000); also: % is scaled to controls: 0 for no effect and ±100 for the full control effect; nearly all actives have a fitted effect of over 65% in size
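TGF-beta reporter screen: HEPG2 CAGA-GFP, 1% FBS, 500 pg/mL TGF-beta final, 18 h; per-cell GFP summed per well; curves fitted and categorized by class.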
A549 viability: kills or reduces viability of A549 cells in Nrf2 counter-screen. Potency, µM (highest dose often 46 µM), without a hit: at the top dose activity change, negative = cytotoxicity, most hits filed as inhibitors. actives 0.16% (n = 390,000). A549 ARE-Fluc cells, CellTiter-Fluor viability, 18-24 h; also: % is scaled to controls: 0 for no effect and ±100 for the full control effect
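Cytotoxicity counterscreen: CellTiter-Fluor fluorescence was measured in A549 ARE_Fluc cells after 18-24 h of compound exposure in a concentration series. The subsequent BugLite luminescent read reports ARE-luciferase activity.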
ATXN2 expr inh: ATXN2 expression inhibition; actives 0.72% (n = 360,000); HEK-293 ATXN2-luciferase reporter, luminescence, 24 h; Potency, µM (doses to about 57 µM), inactives show at the highest dose activity change, negative = inhibition, hits mostly inhibitors; also: % is scaled to controls: 0 for no effect and ±100 for the full control effect; nearly all actives have a fitted effect of over 55% in size
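ATXN2-luciferase reporter cells (luciferase flanked by upstream and downstream ATXN2 gene portions) were treated 24 h at 37 °C with compounds at up to 57 uM. SteadyGlo luminescence gave expression; GF-AFC fluorescence gave viability.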
HepG2 tox-1: HepG2 cytotoxicity, counter-screen for TGF-b inhibitors | HepG2 CAGA-GFP viability, ATP luminescence, 18 h | Potency, µM (highest dose often 46.1 µM), inactives show at the top dose activity change, negative = cytotoxicity, usual class: cytotoxic | actives 0.76% (n = 410,000)
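HepG2 CAGA-GFP cells (1000/well, DMEM with 1% FBS) received compound, then TGF-beta at 500 pg/mL final, and were incubated 18 hours at 37 degrees C. Viability was read by CellTiter-Glo luminescence. Media-only wells were set as complete cell-killing and DMSO as no toxicity.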
TGFb CAGA inh: confirmation of TGF-b signaling inhibitors in HepG2 reporter cells. Potency, µM (series often up to 46.1 µM), inactives show at the highest dose activity, negative = inhibition, usual class: inhibitors. actives 63% (n = 1,600). AID 720534. shares compounds with TGFb inhibitor. HepG2 CAGA-GFP TGF-b reporter, GFP fluorescence, 18 h; cells stimulated with TGF-beta, 500 pg/mL; also: % is scaled to controls: 0 for no effect and ±100 for the full control effect; nearly all actives have a fitted effect of over 65% in size
HepG2 tox-2: HepG2 cytotoxicity, TGF-b inhibitor counterscreen; shares compounds with TGFb inhibitor; actives 27% (n = 1,600); Potency, µM (titrated, usually from 46.1 µM), for the others: at the highest dose activity, negative = cytotoxicity, hits mostly inhibitors; HepG2 CAGA-GFP viability, ATP luminescence, 18 h; cells stimulated with TGF-beta, 500 pg/mL; also: % is scaled to controls: 0 for no effect and ±100 for the full control effect; nearly all actives have a fitted effect of over 70% in size
TGFb CCL64 inh: orthogonal confirmation of TGF-b inhibitors in CCL64 cells; AID 720536; actives 41% (n = 1,600); shares compounds with TGFb inhibitor; Potency, µM (top dose mostly 46.1 µM), inactives show at the top dose activity, negative = inhibition, hits mostly inhibitors; CCL64 CAGA-GFP reporter, TGF-b stimulated, GFP fluorescence, 18 h; also: nearly all actives have a fitted effect of over 65% in size
COP TGFb inh: TGF-b inhibition validated with COP promoter. shares compounds with TGFb inhibitor. HepG2 COP-GFP TGF-b reporter, GFP fluorescence, 18 h; cells stimulated by added recombinant TGF-beta. Potency, µM (series often up to 46.1 µM), for the others: at the top dose activity, negative = inhibition, most hits filed as inhibitors. actives 3% (n = 1,600); also: nearly all actives have a fitted effect of over 70% in size
The depositor's hits bear a star; i = inactive; ? = inconclusive; . = no result shown; ! = not confirmed by another sample; [ ] = dose if it differs, or a comment. Sampled rows, rich in hits. Any-hit rate of the full collection: about 3.8%. Calls follow the shape of the dose curve; as a rule, active = well fitted curve in the direction sought with a large enough effect; inconclusive = small, poorly fitted or top-dose-only effect, or another doubt; inactive = no such curve, though single readings can be large; an effect the other way counts as inactive or inconclusive. Potency is read from the fitted curve at half-maximal effect.

SMILES | Nrf2 block | S2 tox | TGFb inhibitor | A549 viability | ATXN2 expr inh | HepG2 tox-1 | TGFb CAGA inh | HepG2 tox-2 | TGFb CCL64 inh | COP TGFb inh
CCN(CC)CC(C)(C)C(=O)/C=C/c1ccc(/C=C/C(=O)C(C)(C)CN(CC)CC)cc1 | 21µM* | 5.6µM* | 4.5µM* | 16µM* | 4µM* | 5µM* | 3.3µM* | 3.3µM* | 4.6µM* | ?
COc1cccc(/C=N/NC(=O)c2ccncc2)c1OC(=O)c1ccc(Br)cc1 | ? | ? | ? | -12% | ? | -36% | ? | -20% | ? | 8%
COc1cccc(CNc2nc3cc(-c4ccsc4)sc3c(=O)n2C)c1OC | . | ? | ? | . | ? | 3% | ? | ? | ? | 20%
CCOc1ccc2nc(NC(=O)c3ccco3)sc2c1 | ? | i | -6% | -4% | -29% | -52% | . | . | . | .
COc1ccc(C2CC(c3ccccc3)=NN2C(=O)c2cccs2)cc1 (stereo not given) | ? | i | -21% | ? | 42% | -19% | . | . | . | .
Cc1cccc(NC(=O)Nc2ccc(C#N)cc2)n1 | ? | i | 2.5µM* | -10% | 4% | -34% | 6.5µM* | 8.2µM* | 4.1µM* | 27%
O=C(O)c1ccc(NC2=C/C(=N/S(=O)(=O)c3ccccc3)c3ccccc3C2=O)cc1 | 12% | . | 5.6µM* | -14% | 35µM* | 4µM* | 6.5µM* | 18µM* | 12µM* | ?
COC(=O)c1cn(CC(=O)N2C(C)CCCC2C)c2ccccc12 (stereo not given) | -8% | i | -4% | -13% | -11% | -18% | . | . | . | .
CCOc1ccc(NC(=O)c2c(Nc3ccccc3C)sc(C(=O)c3ccccc3)c2N)cc1 | . | i | ? | -1% | 3% | -41% | . | . | . | .
Cn1cnc(S(=O)(=O)N2CCCCC2c2cc(C(=O)Nc3cccc4c3CCCC4)no2)c1 (stereo not given) | . | i | 22% | . | -10% | 0% | . | . | . | .
S=C1SCN(CCc2ccccc2)CN1CCc1ccccc1 | . | ? | ? | . | . | -12% | . | . | . | .
CCOC(=O)c1c(C)oc2c1cc(NS(=O)(=O)c1ccc(C)cc1)c1ccccc12 | 5% | i | 0% | 0% | 2% | -15% | . | . | . | .
CC(C)C[C@H]1CNC(=S)N1C[C@H]1CCCN1C[C@H](Cc1ccc(O)cc1)N1C[C@H](Cc2ccc(O)cc2)N(CCc2ccccc2)C1=S | . | . | 10µM* | . | ? | -40% | ? | 15µM* | 4.6µM* | 78%
Cc1cc(C)c(C#N)c(SCC(=O)c2cccs2)n1 | 13% | i | 0% | 6% | 34% | 0% | . | . | . | .
COc1cc(O)c(C(CC(=O)N2CCCC2)c2cc(OC)c(OC)c(OC)c2)c(OC)c1 (stereo not given) | -10% | i | 31% | -4% | 9% | 19% | 5% | 1% | -13% | -7%
Cc1ccc2nsnc2c1S(=O)(=O)N1CCN(Cc2ccc3c(c2)OCO3)CC1 | ? | i | 0% | 10% | 6% | -7% | . | . | . | .
O=S(=O)(NC1CCCC1)c1ccc(S(=O)(=O)N2CCc3ccccc32)cc1 | 15µM* | ? | ? | ? | ? | 4% | 9.2µM* | -18% | -2% | -11%
O=C1OCCN1C(=O)[C@H]1[C@H](c2ccc([N+](=O)[O-])cc2)C(c2cccc(Cl)c2)=NN1c1ccccc1 | -11% | ? | ? | -17% | -2% | -8% | -27% | -18% | 0% | -5%
O=C(Nc1cccc(C(F)(F)F)c1)Nc1ccc(N2CCCC2)c(S(=O)(=O)Nc2ccccc2Cl)c1 | 3.3µM* | ? | 2.8µM* | ? | ? | -56% | 4.1µM* | 9.2µM* | 5.2µM* | 100%
COc1cc2c(c(OC)c1OC)-c1ccc(SC)c(=O)cc1C(NC=O)CC2 (stereo not given) | 16% | ? | -91% | ? | -14% | -34% | ? | 23µM* | ? | 44%
C(=C\c1ccccc1)/CN1CCN(C(c2nnnn2C2CCCC2)C2CC2)CC1 (stereo not given) | . | ? | 7.9µM* | . | 0% | -27% | ? | -24% | -15% | 12%
CCN(c1cccc(C)c1)S(=O)(=O)c1ccc(-c2cc(C)no2)s1 | 6% | ? | ? | -1% | . | -14% | . | . | . | .
CCC(C)Nc1nc(N)c([N+](=O)[O-])c(N2CCCCCC2)n1 (stereo not given) | ? | i | -27% | 7% | -27% | -4% | . | . | . | .
COc1cc(C2C3=C(COC3=O)Oc3cc4c(cc32)OCO4)ccc1O (stereo not given) | 18% | ? | 13µM* | -7% | -9% | -4% | -30% | 8% | ? | -17%
Cc1nc2sc(C(=O)Nc3ccccc3Cc3ccccc3)c(C)c2c(=O)[nH]1 | ? | ? | 3% | -14% | . | 9% | . | . | . | .
O=C(Cc1cccc(NC(=O)C2CCCN(C(=O)C3CCCCC3)C2)c1)Nc1cccc(C(=O)N2CCCC2)c1 (stereo not given) | -21% | i | ? | -4% | -13% | -16% | ? | -8% | -24% | -5%
CCN1CCN(Cc2ccc(NC(=O)c3cc(NC(=O)c4cncc(-c5ccc(C#N)cc5)c4)cc(OC)c3)cc2C(F)(F)F)CC1 | -6% | 16µM* | 5.6µM* | -3% | 25µM*! | 2µM*! | ? | 16µM* | 26µM* | ?
CCCCCCC#Cc1cncc(C(=O)NNC(=O)Nc2cc(Cl)cc(Cl)c2)c1 | -22% | i | -13% | -3% | -27% | -48% | . | . | . | .
NC(=S)NN=Cc1c[nH]c2nccnc12 | . | ? | 13µM* | . | . | -25% | ? | ? | 27% | 38%
CCOC(=O)c1c(C)oc2c1C(=O)c1ccccc1C2=O | -10% | i | 5µM* | -1% | ? | 5µM* | 5.2µM* | 5.8µM* | 4.6µM* | 16µM*
